The full list was thinned out, with hits kept by preference.
12-LOX inh: Primary qHTS assay for inhibitors of human arachidonate 12S-lipoxygenase (ALOX12): Round 2. Polyunsaturated fatty acid lipoxygenase ALOX12 (Homo sapiens), P18054. purified 12hLO, xylenol orange hydroperoxide absorbance. Potency, µM (series often up to 108 µM), for inactives: at the highest dose activity change, negative = inhibition, usual class: inhibitors. 580,000 compounds, 1.1% hits; note: potency is the fitted concentration of half-maximal effect
Target sequence (P18054 whole entry, looked up): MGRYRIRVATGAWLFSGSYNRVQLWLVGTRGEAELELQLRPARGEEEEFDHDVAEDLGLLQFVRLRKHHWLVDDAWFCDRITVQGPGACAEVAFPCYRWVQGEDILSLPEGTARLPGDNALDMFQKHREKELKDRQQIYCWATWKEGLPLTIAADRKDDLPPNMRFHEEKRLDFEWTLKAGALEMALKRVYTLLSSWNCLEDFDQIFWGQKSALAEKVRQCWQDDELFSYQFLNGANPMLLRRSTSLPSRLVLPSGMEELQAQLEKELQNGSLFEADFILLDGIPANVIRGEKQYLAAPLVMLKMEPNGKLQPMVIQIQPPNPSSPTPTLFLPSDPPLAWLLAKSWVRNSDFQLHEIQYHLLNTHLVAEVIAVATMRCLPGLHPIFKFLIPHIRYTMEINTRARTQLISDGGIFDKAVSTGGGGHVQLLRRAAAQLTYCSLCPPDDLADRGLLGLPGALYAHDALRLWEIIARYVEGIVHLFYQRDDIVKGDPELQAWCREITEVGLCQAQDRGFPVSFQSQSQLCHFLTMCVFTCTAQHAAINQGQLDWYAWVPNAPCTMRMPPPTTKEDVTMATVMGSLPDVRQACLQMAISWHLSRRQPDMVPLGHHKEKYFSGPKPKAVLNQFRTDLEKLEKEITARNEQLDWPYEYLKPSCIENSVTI
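Purified human 12hLO at 150 nM in 25 mM Hepes, 0.01% Triton X-100, pH 7.0, preincubated 15 min at room temperature with compound. Reaction started with 40 uM arachidonic acid, 30 min at room temperature. Hydroperoxide measured by Fe-xylenol orange, 573/405 nm absorbance ratio.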
IL-1B inflam inh: qHTS for Inhibitors of Inflammasome Signaling: IL-1-beta AlphaLISA Primary Screen. activity change, % at 57.5 µM. 360,000 compounds, 4.7% hits. THP-1 LPS/ATP IL-1B secretion, AlphaLISA, 16 h; active compounds read low; in the data active = activity change below about -50%; inconclusive = mostly about -30% to -49%
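THP-1 cells pretreated 1 hr with compounds (up to 57.5 uM final), then stimulated with LPS (250 ng/mL final) plus ATP (1.25 mM final); secreted IL-1B measured by AlphaLISA after 16 hr, decreased signal indicating inhibition.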
HT1080 IDH1KD tx: qHTS for induction of synthetic lethality in tumor cells producing 2HG: qHTS for the HT-1080-IDH1KD cell line; HT-1080 IDH1 knockdown viability, ATP luminescence, 48 h; Potency, µM (highest dose often 46.1 µM), inactives show at the top dose activity, negative = toxicity, actives largely listed as cytotoxic; 360,000 compounds, 2% hits; AID 686971, 2013;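 note: potency is the fitted concentration of half-maximal effect; 0% = DMSO wells and -100% = cell-free medium wells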
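IDH1KD HT-1080 cells, 750/well, RPMI + 5% FBS; compound pinned after 2 h settling; 48 h, 37 °C; CellTiter-Glo luminescence; % activity normalised to DMSO and no-cell wells; curves fitted, classed by r2 and efficacy.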
TDP1 cell noCPT: qHTS for Inhibitors of human tyrosyl-DNA phosphodiesterase 1 (TDP1): qHTS in cells in absence of CPT. DT40 Tdp1-/- hTDP1 cells, no CPT, ATP luminescence, 48 h. Potency, µM (series often up to 46.2 µM), without a hit: at the highest dose activity change, negative = growth inhibition, usual class: inhibitors. 420,000 compounds, 15% hits. AID 686978, 2013; note: potency is the fitted concentration of half-maximal effect; nearly all actives have a fitted effect of over 55% in size
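Growth kinetics read by CellTiter-Glo luminescence after ≥48 hr at 37 °C. Cells: DT40 Tdp1-/- stably carrying human TDP1, 400 per well, compound exposure in the absence of CPT (DMSO vehicle).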
DT40 TDP1 CPT: qHTS for Inhibitors of human tyrosyl-DNA phosphodiesterase 1 (TDP1): qHTS in cells in presence of CPT | Potency, µM (highest dose often 46.2 µM), inactives show at the top dose activity change, negative = growth inhibition, usual class: inhibitors | chicken DT40 Tdp1-/-;hTDP1 cells + 20 nM CPT, ATP luminescence, 48 h | 420,000 compounds, 12% hits; note: potency is the fitted concentration of half-maximal effect; nearly all actives have a fitted effect of over 55% in size
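Cell growth measured by CellTiter-Glo luminescence after a minimum 48 h, 37 C compound exposure with 20 nM CPT in Tdp1-knockout DT40 cells stably expressing hTDP1, seeded 400/well; qHTS titration format.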
HT1080NT lethal: qHTS for induction of synthetic lethality in tumor cells producing 2HG: qHTS for the HT-1080-NT fibrosarcoma cell line | HT-1080-NT fibrosarcoma viability, CellTiter-Glo ATP luminescence, 48 h | Potency, µM (top dose mostly 46.1 µM), for inactives: top-dose activity, negative = less viability, hits mostly cytotoxic | 360,000 compounds, 1.6% hits;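 note: NT is the 2HG producing partner of a matched IDH1 knockdown line; potency is the fitted concentration of half-maximal effect; 0% = DMSO-treated cells and -100% = media-only wells without cells; nearly all actives have a fitted effect of over 55% in size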
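Fibrosarcoma NT cells, 750 per well in 5% FBS RPMI, were exposed to compound for 48 hours. Viability: CellTiter-Glo luminescence.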
* marks the source's active call; other numbers are inactive results; [ ] = another dose, or the depositor's remark. Unless noted, calls come from the whole dose curve; as a rule, active = well fitted curve in the direction sought with a large enough effect; inconclusive = small, poorly fitted or top-dose-only effect, or another doubt; inactive = no such curve, though single readings can be large; an effect the other way counts as inactive or inconclusive. Unless noted, % is set by controls: 0 for no effect and ±100 for the full control effect.

Screening Cn1c(NCC(O)c2ccccc2)nc2c1c(=O)n(Cc1ccc(Cl)cc1)c(=O)n2C (configuration not stated) returned 12-LOX inh 16.5%, IL-1B inflam inh -17.6, HT1080 IDH1KD tx 8.3%[9.24 µM], TDP1 cell noCPT 20.6µM*, DT40 TDP1 CPT 16.4µM* and HT1080NT lethal inconclusive.
`CCOc1ccccc1NC(=O)COC(=O)c1ccccc1SCC(=O)N1CCCC1` gave 12-LOX inh -2.3%, IL-1B inflam inh 11.4, HT1080 IDH1KD tx -11.8%, TDP1 cell noCPT 16.4µM*, DT40 TDP1 CPT inconclusive and HT1080NT lethal 0.2%.
`CCC(=O)Nc1nc(C)c(-c2csc(Nc3ccccn3)n2)s1` gave 12-LOX inh inconclusive, IL-1B inflam inh -96.0*, HT1080 IDH1KD tx inconclusive, TDP1 cell noCPT inconclusive, DT40 TDP1 CPT inconclusive and HT1080NT lethal inconclusive.
COc1ccc(C(c2nnnn2Cc2ccccc2)N2CCN(C(=O)c3ccco3)CC2)cc1 (configuration not stated) was read as 12-LOX inh 20.5%, IL-1B inflam inh -8.3, HT1080 IDH1KD tx -1.5%, TDP1 cell noCPT inconclusive, DT40 TDP1 CPT -20.7% and HT1080NT lethal 4.4%.
Screening O=C(NCc1ccc2c(c1)OCO2)C1CCN(S(=O)(=O)c2cccs2)CC1 returned 12-LOX inh -12.6%, IL-1B inflam inh -10.6, HT1080 IDH1KD tx 2.1%, TDP1 cell noCPT -10.4%, DT40 TDP1 CPT -19.8% and HT1080NT lethal 12.5%.
For O=C(Nc1ccc(Cl)c(C(F)(F)F)c1)C1Cc2c(-c3ccc4c(c3)OCO4)ccnc2O1 (configuration not stated) the results were 12-LOX inh -23.4%, IL-1B inflam inh -2.6, HT1080 IDH1KD tx 20.6µM*, TDP1 cell noCPT inconclusive, DT40 TDP1 CPT 23.1µM* and HT1080NT lethal inconclusive.
Screening O=C(Nc1ccc2nc(N3CCN(C4CCCCC4)CC3)cc(C(=O)O)c2c1)c1ccc(Cl)cc1 returned 12-LOX inh 12.6µM*.
Screening CC1(C)N=C(N)N=C(N)N1c1ccc(OCC(=O)Nc2ccccc2)c(Cl)c1 returned 12-LOX inh 0.2%, IL-1B inflam inh -21.2, HT1080 IDH1KD tx 0.366µM*, TDP1 cell noCPT 0.731µM*, DT40 TDP1 CPT 1.16µM* and HT1080NT lethal 0.731µM*.
`COc1cccc(CC(=O)N2CCCOCCNC(=O)CC2)c1` gave 12-LOX inh 20.3%.
CCc1ccc(-c2cn(-c3nc(C)cc(C)n3)c(=N)o2)cc1 was read as 12-LOX inh 0.0%, IL-1B inflam inh -59.3*, HT1080 IDH1KD tx -12.7%, TDP1 cell noCPT inconclusive, DT40 TDP1 CPT inconclusive and HT1080NT lethal -28.9%.
For COc1ccc(OCCn2cnc3ccccc32)cc1 the results were 12-LOX inh 0.0%, IL-1B inflam inh -0.6, HT1080 IDH1KD tx 1.2%, TDP1 cell noCPT inconclusive, DT40 TDP1 CPT -6.3% and HT1080NT lethal 6.5%.
CS(=O)(=O)c1ccc(NC(=O)CN2C(=O)C3CCCCC3C2=O)cc1 (configuration not stated) was read as 12-LOX inh 203.6%, IL-1B inflam inh -8.9, HT1080 IDH1KD tx 11.0%, TDP1 cell noCPT 13.8%, DT40 TDP1 CPT 16.4% and HT1080NT lethal inconclusive.
For CCCCCS(=O)(=O)c1oc(-c2cccs2)nc1S(=O)(=O)c1ccc(C)cc1 the results were 12-LOX inh inconclusive, TDP1 cell noCPT 3.66µM* and DT40 TDP1 CPT 4.61µM*.
`COc1ccccc1C1CC(=O)N(c2ccc(C)cc2)C2=C1C(=O)OC2` (configuration not stated) gave 12-LOX inh 19.1%.
Screening COCc1nc(C2CCCN(C(=O)c3ccc(OC)cc3)C2)no1 (configuration not stated) returned 12-LOX inh 38.6%.
`COCCN1CCCC2(CCN(C(=O)C3(C)CCCCC3)C2)C1=O` (configuration not stated) gave 12-LOX inh 0.3%.
Screening COc1ccc(C(=O)C(OC(=O)c2ccccc2)c2ccccc2)cc1 (configuration not stated) returned 12-LOX inh -19.3%, IL-1B inflam inh 0.0, HT1080 IDH1KD tx 3.8%, TDP1 cell noCPT inconclusive, DT40 TDP1 CPT -15.6% and HT1080NT lethal 8.5%.
For CC(O)CNc1nc2c(c(=O)n(Cc3ccc(Cl)c(Cl)c3)c(=O)n2C)n1C (configuration not stated) the results were 12-LOX inh inconclusive, IL-1B inflam inh inconclusive, HT1080 IDH1KD tx -15.9%, TDP1 cell noCPT inconclusive, DT40 TDP1 CPT inconclusive and HT1080NT lethal -0.4%.
CCN(C(=O)C1CCC(CNS(=O)(=O)c2cccc3nsnc23)CC1)c1ccccc1 (configuration not stated) was read as 12-LOX inh -27.1%, TDP1 cell noCPT 23.1µM* and DT40 TDP1 CPT inconclusive.
Screening COc1ccc(NC(=O)C2Cc3c(-c4ccccc4Oc4ccccc4)ccnc3O2)cc1 (configuration not stated) returned 12-LOX inh -45.1%, IL-1B inflam inh inconclusive, HT1080 IDH1KD tx -23.5%, TDP1 cell noCPT inconclusive, DT40 TDP1 CPT inconclusive and HT1080NT lethal -0.1%.
For COc1ccc(NS(=O)(=O)c2cccc3cccnc23)cc1Cl the results were 12-LOX inh 0.0%, IL-1B inflam inh -13.5, HT1080 IDH1KD tx -20.1%, TDP1 cell noCPT 20.6µM*, DT40 TDP1 CPT inconclusive and HT1080NT lethal -11.1%.
For COc1ccc2c(c1)OC/C(=C/c1ccc(O)c(O)c1)C2=O the results were TDP1 cell noCPT 2.59µM* and DT40 TDP1 CPT 3.26µM*.
O=[N+]([O-])c1ccc(NN=CC2CCCCCC2)c([N+](=O)[O-])c1 was read as 12-LOX inh inconclusive, IL-1B inflam inh 19.8, HT1080 IDH1KD tx 16.7%, TDP1 cell noCPT 13µM*, DT40 TDP1 CPT 14.6µM* and HT1080NT lethal 15.3%.
For Cc1cc(Nc2ccc(Br)cc2)nc(-c2ccccc2O)n1 the results were 12-LOX inh inconclusive, IL-1B inflam inh -24.2, HT1080 IDH1KD tx -14.9%, TDP1 cell noCPT -25.2%, DT40 TDP1 CPT inconclusive and HT1080NT lethal 2.9%.

Assay outcomes (PubChem BioAssay)
